# Bioassay records as filed in PubChem BioAssay.
# NPC1 promoter act = NPC1 promoter activation | Huh7 NPC1 promoter luciferase reporter, 24 h | Potency, µM (titrated, usually from 9.22 µM), for the others: at the top dose activation, usual class: activators | 2.4% of 320,000 active; note: % of control where 0% means no effect; nearly all actives have a fitted effect of over 60% in size
#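 Stably transfected Huh7 (NPC1 promoter→luciferase), 1500 cells/well in Opti-MEM + 10% FBS, 2 h settle, then compound 24 h at 37 °C. Luminescence after 10 min with Amplite reagent.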
# ELG1 genotoxic = inducers of genotoxicity in HEK293T ELG1-luciferase cells; 1.3% of 330,000 active; HEK293T ELG1-luciferase reporter, luminescence, 16 h; AID 504466; Potency, µM (highest dose often 46 µM), for the others: top-dose activity change, positive = activation, usual class: activators; note: % of control where 0% means no effect; nearly all actives have a fitted effect of over 60% in size
#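 Reporter readout depends on ELG1 protein level, which increases with genetic stress. After 16 hr compound exposure at 37 °C, luciferase activity was quantified using ONE-Glo.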
# SMN2 splice enh = increases expression of the SMN2 splice variant; HEK293 SMN2-luciferase splicing reporter, luminescence, 30-36 h; Potency, µM (top dose mostly 46.1 µM), for inactives: at the top dose activity change, positive = activation, hits mostly activators; 2.8% of 210,000 active; note: % of control where 0% means no effect; nearly all actives have a fitted effect of over 55% in size
#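 HEK293 cells carry an SMN2 […]–luciferase reporter in which exon 7 inclusion puts luciferase in frame. Cells were plated 10-12 h before compound addition, then incubated 30-36 h at 37C. ONE-Glo luminescence was read; sodium butyrate at 4.5 mM final served as control.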
# Rab9 promoter act = activates the Rab9 promoter. AID 485297. Huh7 Rab9 promoter-luciferase reporter, luminescence, 24 h. Potency, µM (doses to about 9.22 µM), inactives show top-dose activation, negative = inhibition, most hits filed as activators. 2.8% of 320,000 active; note: % of control where 0% means no effect; nearly all actives have a fitted effect of over 60% in size
#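 Steps: seed 1500 Huh7 Rab9-luc cells per well, rest 2 h at 37 °C; add compound in DMSO; incubate 24 h; add luciferase reagent, 10 min ambient; read luminescence.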
# ELG1 DNA repair = ELG1-dependent DNA repair inhibition | HEK293T ELG1-luciferase reporter, luminescence, 16 h; DNA damage induced by 5-fluorouridine | Potency, µM (titrated, usually from 46.1 µM), without a hit: at the top dose activity change, negative = inhibition, most hits filed as inhibitors | 2.3% of 330,000 active; note: % is set by controls: 0 for no effect and ±100 for the full control effect; nearly all actives have a fitted effect of over 55% in size
#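 DMSO vehicle served as the neutral condition. Each well held 2,000 cells given 5-fluorouridine plus compound; after 16 hr at 37 °C/5% CO2, ONE-Glo was added and luciferase measured 30 min later.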
# FLuc counter = counter-screen for miR-21 project: firefly luciferase inhibitors or activators; AID 588342; P08659; purified FLuc, Km substrates, luminescence inhibition; Potency, µM (doses to about 57.5 µM), for inactives: top-dose activity change, negative = inhibition, usual class: inhibitors; 6.9% of 360,000 active;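 note: plate controls were vehicle for no effect and reference inhibitor for full effect; nearly all actives have a fitted effect of over 55% in size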
# Target sequence (P08659 whole entry, looked up): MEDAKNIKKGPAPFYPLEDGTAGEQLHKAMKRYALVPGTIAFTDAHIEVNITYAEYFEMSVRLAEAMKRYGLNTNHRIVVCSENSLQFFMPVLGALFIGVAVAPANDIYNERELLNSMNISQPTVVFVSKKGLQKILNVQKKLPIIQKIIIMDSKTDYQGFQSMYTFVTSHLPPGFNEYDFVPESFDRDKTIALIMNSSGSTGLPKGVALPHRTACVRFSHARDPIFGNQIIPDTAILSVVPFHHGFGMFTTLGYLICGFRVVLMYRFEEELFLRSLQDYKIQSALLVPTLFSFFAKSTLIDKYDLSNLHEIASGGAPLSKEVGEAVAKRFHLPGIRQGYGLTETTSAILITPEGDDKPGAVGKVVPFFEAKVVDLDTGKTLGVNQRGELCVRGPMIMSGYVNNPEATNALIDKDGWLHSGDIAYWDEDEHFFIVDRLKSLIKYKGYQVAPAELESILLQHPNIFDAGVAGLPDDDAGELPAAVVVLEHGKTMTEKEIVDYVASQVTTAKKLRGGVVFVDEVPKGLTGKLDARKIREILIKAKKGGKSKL
#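 Purified P. pyralis luciferase (10nM final) with 10uM D-luciferin and 10uM ATP (Km levels) in 50mM Tris acetate pH 7.5, 10mM Mg acetate, 0.01% Tween-20, 0.05% BSA; qHTS 6-point titration, ~60 µM downward; luminescence read.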
# ELG1-Luc inh = confirmation of human ELG1-dependent DNA repair inhibitors. shares compounds with ELG1 DNA repair. HEK293T ELG1-luciferase levels, luminescence; cells co-treated with 5-fluorouridine. Potency, µM (top dose mostly 46.1 µM), for inactives: at the top dose activity change, negative = inhibition, usual class: inhibitors. 68% of 670 active; note: % is set by controls: 0 for no effect and ±100 for the full control effect; nearly all actives have a fitted effect of over 55% in size
# ELG1-Luc MMS = inhibits ELG1-dependent repair under MMS stimulation in HEK293T cells. 53% of 670 active. HEK293T luciferase-tagged ELG1 level, MMS stimulated. shares compounds with ELG1 DNA repair. AID 624249. Potency, µM (titrated, usually from 46.1 µM), for inactives: top-dose activity change, negative = inhibition, hits mostly inhibitors; note: % is set by controls: 0 for no effect and ±100 for the full control effect; nearly all actives have a fitted effect of over 60% in size
# ELG1 5FU viab = confirmation of ELG1 repair inhibitors: viability with 5FU. shares compounds with ELG1 DNA repair. cell viability with 5-FU, ELG1-dependent repair. Potency, µM (doses to about 46.1 µM), for the others: at the top dose activity change, negative = viability loss, hits mostly cytotoxic. 670 tested, under 10 active. AID 624250;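 note: ELG1-luc HEK293T cells cotreated with 5-fluorouridine at 10 µM final; viability measured 16 h after compound addition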
# ELG1 MMS cell = confirmation of ELG1 repair inhibitors: viability with MMS; shares compounds with ELG1 DNA repair; Potency, µM (highest dose often 46.1 µM), for the others: top-dose activity change, negative = viability loss, usual class: cytotoxic; 33% of 670 active; Cell viability with MMS, ELG1-dependent DNA repair;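 note: ELG1-luc HEK293T cells co-treated with 10 µM MMS; viability read 16 h after compound addition; % is set by controls: 0 for no effect and ±100 for the full control effect; nearly all actives have a fitted effect of over 60% in size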
# Cell viab unstim = counter-screen for ELG1 repair inhibitors: unstimulated cell viability | AID 624252 | Potency, µM (top dose mostly 45.9 µM), for the others: at the highest dose activity change, negative = loss of viability, usual class: cytotoxic | cell viability counter-screen, unstimulated, luminescence | shares compounds with ELG1 DNA repair | 8% of 900 active;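 note: compound exposure lasted 16 hours before reading; % is set by controls: 0 for no effect and ±100 for the full control effect; nearly all actives have a fitted effect of over 55% in size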
# Active calls of the source: *; ? = inconclusive; . = no result shown; [ ] = dose if it differs, or a comment. Compounds with a hit are over-represented: about 9.4% of the library has one in this group of screens. Calls come from the whole dose curve; as a rule, active = well fitted curve in the direction sought with a large enough effect; inconclusive = small, poorly fitted or top-dose-only effect, or another doubt; inactive = no such curve, though single readings can be large; an effect the other way counts as inactive or inconclusive. Potency is the fitted concentration of half-maximal effect.
SMILES,NPC1 promoter act,ELG1 genotoxic,SMN2 splice enh,Rab9 promoter act,ELG1 DNA repair,FLuc counter,ELG1-Luc inh,ELG1-Luc MMS,ELG1 5FU viab,ELG1 MMS cell,Cell viab unstim
Cc1cc(C)c2c(SCc3ccc(Cl)cc3Cl)nc(N)nc2n1,.,.,-1%[9.22 µM],.,.,.,.,.,.,.,.
Cc1[nH]n(-c2ccccc2)c(=O)c1C=Nc1cccc2cccnc12,-36%,-8%,-12%,-37%,?,?,.,.,.,.,.
COc1cc2nc(CN(CCC(C)C)Cc3nc4cc(OC)c(OC)cc4c(=O)[nH]3)[nH]c(=O)c2cc1OC,-2%,0%,17%,0%,1.5µM*,-2%,2.8µM*,?,?,7%,-17%
O=C(CNC(=O)c1cccc(F)c1)N/N=C/c1ccc([N+](=O)[O-])s1,-16%,-17%,-25%,-23%,2.9µM*,-13%,?,10µM*,-3%,14µM*,-4%
NS(=O)(=O)c1ccc(CCNC(=O)Cn2c(=O)c3cccn3c3ccc(F)cc32)cc1,.,.,.,.,.,3%,.,.,.,.,.
COc1ccc(-c2cc(C(F)(F)F)n3nc(C(=O)Nc4cc(C)on4)cc3n2)cc1OC,-8%,1%,-9%,2%,3.7µM*,6%,?,-4%,?,?,3%
COc1ccc(S(=O)(=O)NCc2ccc3c(c2)CCN3C(=O)c2ccc(C)cc2)cc1Cl,.,.,.,.,.,4%,.,.,.,.,.
Cc1ccc(S(=O)(=O)NCc2ccc(C(=O)N3CCN(c4ccc([N+](=O)[O-])cc4)CC3)cc2)cc1,-36%,-13%,.,-39%,2.3µM*,1%,7.9µM*,1.6µM*,-8%,1.8µM*,?
CC(=C/c1ccccc1)/C=N/n1c(-c2ccncc2)n[nH]c1=S,16%,-20%,-5%,2%,2.3µM*,-3%,2.8µM*,?,-2%,2%,-4%
COc1cc2ncc3c(-c4ccccc4)nn(CC(=O)NC4CCCCC4)c3c2cc1OC,.,.,.,.,.,-5%,.,.,.,.,.
CCN1CCN(c2ccc(Nc3ccnc4ccccc34)cc2)CC1,2%,-10%,.,-2%,4.6µM*,4%,?,18µM*,-8%,?,-13%
